Experiment [1] is described as follows: sensitizers of A549 cells to miR-34 induction, primary screen, imaging, A549 dox-inducible miR-34, nuclei and caspase counts (AID 1347080). To be noted: A549 miR-34 inducible, Hoechst nuclei count, 48 h.
A short description of experiment [2]: survival rescue of mitochondrial mutant cells in low glucose, primary screen, MELAS cybrids, Rieske KO mouse fibroblasts, CellTiter-Glo (AID 1508586;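 active = mean z-score across replicates of 1.96 or higher in either the MELAS or the Rieske mutant cell line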;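 also: z relative to plate mean and SD of compound and empty wells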). (In general: ATP-based viability assays read luminescence as a measure of living cells.)
The mark [3] stands for this setting: stronger effect = lower value, cell number ratio, induced over uninduced.
The mark [4] stands for this setting: measured here: relative caspase fold change +Dox/-Dox.
Setting [5] is: measured here: total cells with miR-34 induction, stronger effect = lower value.
Where [6] appears, read: measured here: total cells without miR-34 induction.
The mark [7] stands for this setting: MELAS cybrid survival, CellTiter-Glo 48 h, stronger effect = higher value.
[8] abbreviates: Rieske KO mouse fibroblast survival, CellTiter-Glo 72 h.

Where “and” joins values, the source holds several entries; their conditions need not be identical. Equal entries are not always repeated. Calls of active or inactive are those of the source.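 The calls were made as follows, unless noted: active = compounds whose cell count with miR-34 switched on is under 0.7 times the count with it off; inactive = the rest.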
Also: test concentration not given here.

With `CC1(C)S[C@@H]2C(NC(=O)C(N)c3ccc(O)cc3)C(=O)N2C1C(=O)O` (stereo not given in full), the fold change was 0.958 (inactive) in experiment [1] (setting [3]) and 0.664 in experiment [1] (setting [4]). Further, the cell count in experiment [1] (setting [5]) was determined as 9670; in experiment [1] (setting [6]), 10100. The z-score is -0.365 (inactive) in experiment [2] (setting [7]) and 0.721 in experiment [2] (setting [8]).

For `COc1cccc2c1C(=O)c1c(O)c3c(c(O)c1C2=O)C[C@@](O)(C(C)=O)CC3O[C@H]1CC(N)C(O)C(C)O1` (stereo not given in full), the fold change in experiment [1] (setting [3]) is 0.959 (inactive); in experiment [1] (setting [4]) it was 0.948. Further, the values for the cell count in experiment [1] (setting [5]) and in experiment [1] (setting [6]) were 2300 and 2390, respectively. Further, the figures for the z-score in experiment [2] (setting [7]) and in experiment [2] (setting [8]) were 2.59 (active) and -0.443, respectively.

Regarding `CC1CCO[C@H]2Cn3cc(C(=O)NCc4ccc(F)cc4F)c(=O)c(O)c3C(=O)N12` (stereo not given in full), the fold change was 1 (inactive) in experiment [1] (setting [3]) and 0.731 in experiment [1] (setting [4]). Besides, the figures for the cell count in experiment [1] (setting [5]) and in experiment [1] (setting [6]) were 8400 and 8370, respectively. In addition, the z-score in experiment [2] (setting [7]) was -0.34 (inactive); in experiment [2] (setting [8]), 0.66.

`CC1C[C@H]2[C@@H]3CCC4=CC(=O)C=C[C@]4(C)[C@]3(Cl)C(O)C[C@]2(C)[C@]1(OC(=O)c1ccco1)C(=O)CCl` (stereo not given in full): the fold change is 0.916 (inactive) in experiment [1] (setting [3]) and 0.877 in experiment [1] (setting [4]). The cell count in experiment [1] (setting [5]) stood at 4380; in experiment [1] (setting [6]) it was 4780. Further, the z-score is -0.46 (inactive) in experiment [2] (setting [7]) and -0.518 in experiment [2] (setting [8]).

Turning to `CC(NC(=O)C(O)c1cc(F)cc(F)c1)C(=O)NC1C(=O)N(C)c2ccccc2-c2ccccc21` (stereo not given), the fold change in experiment [1] (setting [3]) was 0.896 (inactive); in experiment [1] (setting [4]) it was 0.875. Further, the figures for the cell count in experiment [1] (setting [5]) and in experiment [1] (setting [6]) were 8040 and 8970, respectively. Further, the z-score was -0.323 (inactive) in experiment [2] (setting [7]) and 1.18 in experiment [2] (setting [8]).

Regarding `O=C1NC(=O)C(=Cc2ccc3nccc(-c4ccncc4)c3c2)S1`, the fold change in experiment [1] (setting [3]) was 0.936 (inactive); in experiment [1] (setting [4]), 0.601. Further, the cell count was 1700 in experiment [1] (setting [5]) and 1820 in experiment [1] (setting [6]). For the same compound, the z-score in experiment [2] (setting [7]) is 0.995 (inactive); in experiment [2] (setting [8]) it was -1.12.

`O=C(c1cccc(Cl)c1F)N1CCN(Cc2cccc(Nc3nccs3)n2)CC1`: the values for the fold change in experiment [1] (setting [3]) and in experiment [1] (setting [4]) were 0.822 (inactive) and 4.5, respectively. The results for the cell count in experiment [1] (setting [5]) and in experiment [1] (setting [6]) were 2250 and 2740, respectively. Also, the z-score is -0.421 (inactive) in experiment [2] (setting [7]) and -0.143 in experiment [2] (setting [8]).

Take `CC(=O)OC1C[C@@H]2CC[C@@H]3[C@@H](CC[C@]4(C)C(OC(C)=O)C([N+]5(C)CCCCC5)C[C@@H]34)[C@@]2(C)CC1N1CCCCC1` (stereo not given in full): the results for the fold change in experiment [1] (setting [3]) and in experiment [1] (setting [4]) were 0.894 (inactive) and 1.12, respectively. For the same compound, the cell count came to 8090 in experiment [1] (setting [5]) and 9050 in experiment [1] (setting [6]). Also, the z-score in experiment [2] (setting [7]) was -0.47 (inactive); in experiment [2] (setting [8]), -0.53.

Consider `Oc1ccc(C2COc3cc(O)ccc3C2)cc1` (stereo not given), for which the fold change is 1.04 (inactive) and 0.979 (inactive) in experiment [1] (setting [3]); 1.09 and 0.678 in experiment [1] (setting [4]). The cell count is 6090 and 7580 in experiment [1] (setting [5]); 5860 and 7740 in experiment [1] (setting [6]). Further, the z-score in experiment [2] (setting [7]) is -0.326 (inactive); in experiment [2] (setting [8]), -0.182.

For `O=C(Nc1ccccc1Br)NC1CCN(c2ccc(C(F)(F)F)cn2)C1` (stereo not given), the fold change in experiment [1] (setting [3]) is 0.944 (inactive); in experiment [1] (setting [4]) it was 0.559. Besides, the cell count in experiment [1] (setting [5]) was 9350; in experiment [1] (setting [6]), 9910. For the same compound, the figures for the z-score in experiment [2] (setting [7]) and in experiment [2] (setting [8]) were -0.215 (inactive) and 0.944, respectively.

Take `COC1CC2CCC(C)[C@@](O)(O2)C(=O)C(=O)N2CCCCC2C(=O)OC(C(C)CC2CCC(OCCO)C(OC)C2)CC(=O)C(C)C=C(C)C(O)C(OC)C(=O)C(C)CC(C)C=CC=CC=C1C` (stereo not given in full): the fold change in experiment [1] (setting [3]) was 1.03 (inactive); in experiment [1] (setting [4]) it was 1. In addition, the cell count turned out to be 4550 in experiment [1] (setting [5]) and 4420 in experiment [1] (setting [6]). Further, the z-score in experiment [2] (setting [7]) was 0.115 (inactive); in experiment [2] (setting [8]), 1.87.

Consider `CNC(=O)c1cccc(-c2ccc3c(N4CCOCC4C)nc(N4CCOCC4C)nc3n2)c1` (stereo not given), for which the fold change in experiment [1] (setting [3]) was 1 (inactive); in experiment [1] (setting [4]) it was 0.416. Moreover, the cell count turned out to be 3420 in experiment [1] (setting [5]) and 3410 in experiment [1] (setting [6]). Besides, the z-score in experiment [2] (setting [7]) was 3.83 (active); in experiment [2] (setting [8]), -2.15.

Take `CC(=O)Nc1nc2c(Oc3cc(-c4ccc(C(F)(F)F)cc4)ncn3)cccc2s1`: the fold change in experiment [1] (setting [3]) is 0.981 (inactive); in experiment [1] (setting [4]), 0.45. The results for the cell count in experiment [1] (setting [5]) and in experiment [1] (setting [6]) were 8510 and 8670, respectively. Further, the figures for the z-score in experiment [2] (setting [7]) and in experiment [2] (setting [8]) were -0.457 (inactive) and -0.29, respectively.

Turning to `C#C[C@@]1(OC(C)=O)CC[C@H]2[C@@H]3CCC4=CC(OC(C)=O)CC[C@@H]4[C@@H]3CC[C@@]21C` (stereo not given in full), the fold change was 0.978 (inactive) in experiment [1] (setting [3]) and 0.478 in experiment [1] (setting [4]). Also, the values for the cell count in experiment [1] (setting [5]) and in experiment [1] (setting [6]) were 8080 and 8260, respectively. The figures for the z-score in experiment [2] (setting [7]) and in experiment [2] (setting [8]) were -0.279 (inactive) and -0.148, respectively.

Take `CC(OC1OCCN(Cc2nn(P(=O)(O)O)c(=O)[nH]2)C1c1ccc(F)cc1)c1cc(C(F)(F)F)cc(C(F)(F)F)c1` (stereo not given): the fold change in experiment [1] (setting [3]) is 1.01 (inactive); in experiment [1] (setting [4]) it was 0.443. Further, the cell count in experiment [1] (setting [5]) turned out to be 5980; in experiment [1] (setting [6]) it was 5920. In addition, the z-score in experiment [2] (setting [7]) was -0.192 (inactive); in experiment [2] (setting [8]), -0.0927.

With `CC(OC1OCCN(Cc2n[nH]c(=O)[nH]2)C1c1ccc(F)cc1)c1cc(C(F)(F)F)cc(C(F)(F)F)c1` (stereo not given), the fold change was 0.911 (inactive) in experiment [1] (setting [3]) and 3.19 in experiment [1] (setting [4]). In addition, the figures for the cell count in experiment [1] (setting [5]) and in experiment [1] (setting [6]) were 7240 and 7950, respectively. In addition, the z-score in experiment [2] (setting [7]) is 1.33 (inactive); in experiment [2] (setting [8]), -2.44.

With `NCCCCCNCC12CC3CC(CC(C3)C1)C2`, the fold change is 0.991 (inactive) in experiment [1] (setting [3]) and 0.726 in experiment [1] (setting [4]). The results for the cell count in experiment [1] (setting [5]) and in experiment [1] (setting [6]) were 8590 and 8670, respectively. Further, the z-score was -0.291 (inactive) in experiment [2] (setting [7]) and -0.0827 in experiment [2] (setting [8]).

As for `O=C(O)c1ccc(N2C(=O)C(=Cc3ccc(-c4ccc([N+](=O)[O-])cc4)o3)C=C2c2ccccc2)cc1`, the results for the fold change in experiment [1] (setting [3]) and in experiment [1] (setting [4]) were 0.852 (inactive) and 1.02, respectively. Besides, the cell count was determined as 7620 in experiment [1] (setting [5]) and 8950 in experiment [1] (setting [6]). Besides, the z-score is -0.417 (inactive) in experiment [2] (setting [7]) and 0.868 in experiment [2] (setting [8]).

For `NC(=O)N1CCC(CC(=O)N2CCC(C3c4ncc(Br)cc4CCc4cc(Cl)cc(Br)c43)CC2)CC1` (stereo not given), the fold change is 1.04 (inactive) in experiment [1] (setting [3]) and 0.678 in experiment [1] (setting [4]). In addition, the cell count turned out to be 5310 in experiment [1] (setting [5]) and 5110 in experiment [1] (setting [6]). Besides, the z-score is -0.458 (inactive) in experiment [2] (setting [7]) and 0.637 in experiment [2] (setting [8]).

Regarding `COc1ccc(CNc2nc(N3CCCC3CO)ncc2C(=O)NCc2ncccn2)cc1Cl` (stereo not given), the fold change is 0.988 (inactive) in experiment [1] (setting [3]) and 1.09 in experiment [1] (setting [4]). The cell count in experiment [1] (setting [5]) is 8210; in experiment [1] (setting [6]), 8300. For the same compound, the z-score in experiment [2] (setting [7]) is -0.603 (inactive); in experiment [2] (setting [8]), -0.114.
